Laboratory results reported in PubChem BioAssay (NCI).
Several values for one entry are separate records, joined by “and”; a condition that tells them apart may be missing. Equal entries are not always repeated. About 83,000 compounds went through this panel and 20% of them were active in at least one assay; those are over-represented in the sample as a whole.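 Plates (96-well) were seeded with cells, treated with compound at one concentration, and incubated for 48 hours before percent growth was determined.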 Unmarked numbers belong to inactive results. Activity calls are given as the source filed them. Rule for the calls: active = growth percent below 10; inactive = the rest.

Experiments:
Assay in all cases: NCI-60 one-dose screen, 48 h (100 = growth as untreated, 0 = no growth, -100 = all killed)
HCT-15 colon = conditions: 10 µM
HT29 colon = conditions: 10 µM
SNB-75 CNS = conditions: 10 µM
SNB-19 CNS = conditions: 10 µM
U251 CNS = conditions: 10 µM
PC-3 prostate = conditions: 10 µM
SK-MEL-5 melanoma = conditions: 10 µM
LOX IMVI melanoma = conditions: 10 µM
SK-MEL-28 melanoma = conditions: 10 µM
UACC-62 melanoma = conditions: 10 µM unless noted

SMILES | growth (HCT-15 colon) | growth (HT29 colon) | growth (SNB-75 CNS) | growth (SNB-19 CNS) | growth (U251 CNS) | growth (PC-3 prostate) | growth (SK-MEL-5 melanoma) | growth (LOX IMVI melanoma) | growth (SK-MEL-28 melanoma) | growth (UACC-62 melanoma)
CCOP(=O)(OCC)/C(C#N)=C/c1ccc(Br)cc1 | 96.3% | 98.2% | 86.6% | 96.8% | 99.3% | 95.9% | 108% | 95.5% | 115% | 
CC(=O)[O][Hg][c]1c(C)c(C)cc(C)c1C | -39.6% (active) | -62.1% (active) | -81.2% (active) | 39.8% | -97.3% (active) | -77.3% (active) | -57.5% (active) | -95.3% (active) | -37.9% (active) | 
COc1cc2c(cc1OC)C13CCN4CC5=CCOC6CC(=O)N2C1C6C5CC43 (stereo not given) | 103% and 109% | 122% and 111% | 97.8% and 111% | 105% and 111% | 98% and 98.4% | 94.8% and 40% | 92.9% and 91.1% | 101% and 97.4% | 114% and 105% | 104% and 88.1%
COC(=O)C1C(O)C(C)C(O)C(C)/C=C\C=C(C)C(=O)Nc2c(C)c(OC(C)=O)c3c(c2O)C(=O)C(C)=C2OCOC(=C23)C(C)=CC(C)(O)C(O)C(C)C1O (stereo not given) | 43.8% | 90.3% | 32.4% | 99.1% | 45.9% | 48.8% |  | 78.7% |  | 
Cn1c(O)c(N=O)c(=O)n(C)c1=O | 104% and 111% | 117% and 114% | 99.3% and 95.2% | 107% and 98.5% | 94.6% and 109% | 101% and 95.1% |  | 91.4% and 94.4% | 113% and 107% | 99.7% and 93.3%
CCCCCCCC[N+]12CN3CN(CN(C3)C1)C2 | 96.7% | 112% | 89.4% | 90.1% | 101% | 96.7% |  | 97.5% | 98.8% | 91.7%
C=NCC#N | 94.2% and 107% | 83.6% and 103% | 91.4% and 88.2% | 102% and 108% | 102% and 107% | 96.3% and 122% |  | 102% and 111% | 123% and 108% | 107% and 104%
O=C1CCC(=O)N1SC(Cl)(Cl)Cl | 107% | 102% | 92.1% | 103% | 118% | 91.2% |  | 108% | 107% | 106%
O=C(CCl)Nc1ccc(Cl)cc1 | 37.2% | 41.2% | 62.4% | 79.1% | 0.303% (active) | 62.9% |  | 38.3% | 69.5% | 47.1%
COc1ccccc1/C=C/[N+](=O)[O-] | 42.3% | 39.5% | 69.4% | 86.9% | 50.3% | 64.1% |  | 37.4% | 79.4% | 73%
COc1cc([C@@H]2c3cc4c(c(O)c3C[C@H]3COC(=O)[C@@H]32)OCO4)cc(OC)c1OC | 10.2% | 12.9% | 24% | 7.28% (active) | 23.8% | -0.628% (active) | -42.8% (active) | 19.9% | 54.3% | 
O=S(=O)(F)c1ccc(Cl)cc1 | 98% | 106% | 92.9% | 101% | 109% | 91.4% |  | 96.7% | 119% | 103%
S=C=NCCc1ccccc1 | 51.7% | 31.9% | 54.2% | 54.3% | 46.5% | 64.2% |  | 32.2% |  | 55%
